# Reference: PMC7862700, “An all-to-all approach to the identification of sequence-specific readers for epigenetic DNA modifications on cytosine”
# Assays:
# Test in all cases: DAPPL (digital affinity profiling via proximity ligation, sequencing); 10 mM Tris-HCl pH 7.5, 50 mM NaCl, 1 mM DTT, 4% glycerol, room temperature, 30 min; GST-TFs on glutathione beads, 16-mer random dsDNA library, 0.1% formaldehyde crosslink after washing; high values mean tight binding
# FLI1 = biological target: T1, FLI1 (Homo sapiens, UniProt Q01543 1-452); conditions: protein: recombinant; tags: N-terminal GST; dsDNA, one strand shown
# T1 sequence: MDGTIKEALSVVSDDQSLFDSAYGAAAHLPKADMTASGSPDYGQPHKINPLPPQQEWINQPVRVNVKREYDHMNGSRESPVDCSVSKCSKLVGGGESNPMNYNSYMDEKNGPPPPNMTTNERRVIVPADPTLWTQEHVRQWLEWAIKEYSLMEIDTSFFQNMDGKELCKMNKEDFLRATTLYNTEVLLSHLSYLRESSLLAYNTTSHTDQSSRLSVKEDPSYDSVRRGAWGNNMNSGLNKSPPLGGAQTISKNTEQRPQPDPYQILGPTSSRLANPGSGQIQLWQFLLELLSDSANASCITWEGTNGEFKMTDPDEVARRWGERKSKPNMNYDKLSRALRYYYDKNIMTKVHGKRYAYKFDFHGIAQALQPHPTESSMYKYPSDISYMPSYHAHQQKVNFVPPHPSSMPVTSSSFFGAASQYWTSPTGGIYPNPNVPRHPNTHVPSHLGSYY
# How it was run: (§1)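 GST fusions of human transcription factors were expressed in yeast and captured with glutathione beads. Once given DNA barcodes and pooled alongside a tag-only sample, they were incubated for 30 min at room temperature with 200 nmole of a random double-stranded 16-mer DNA library in Tris/NaCl/DTT/glycerol buffer, then washed, crosslinked (0.1% formaldehyde), proximity-ligated, PCR-amplified and sequenced on an Illumina NextSeq500. The binding signal of each hexamer is its read frequency for a factor divided by its frequency for the tag-only sample.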
# ELK1 = biological target: T2, ELK1 (Homo sapiens, UniProt P19419 1-428); conditions: protein: recombinant; tags: N-terminal GST; dsDNA, one strand shown
# T2 sequence: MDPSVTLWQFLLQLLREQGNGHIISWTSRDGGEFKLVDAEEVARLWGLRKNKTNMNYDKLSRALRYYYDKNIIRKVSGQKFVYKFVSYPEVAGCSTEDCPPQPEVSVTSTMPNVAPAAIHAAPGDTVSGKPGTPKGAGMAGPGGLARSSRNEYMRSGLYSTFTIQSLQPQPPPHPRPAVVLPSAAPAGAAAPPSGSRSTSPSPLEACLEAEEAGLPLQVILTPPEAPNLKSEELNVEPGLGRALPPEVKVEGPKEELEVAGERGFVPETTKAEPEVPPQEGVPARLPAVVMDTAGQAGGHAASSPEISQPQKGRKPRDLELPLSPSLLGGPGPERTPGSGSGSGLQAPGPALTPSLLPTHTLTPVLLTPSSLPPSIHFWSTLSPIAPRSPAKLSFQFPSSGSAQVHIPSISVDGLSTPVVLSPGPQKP
# How it was run: as §1
# GABPA = biological target: T3, GABPA (Homo sapiens, UniProt Q06546 1-454); conditions: protein: recombinant; tags: N-terminal GST; dsDNA, one strand shown
# T3 sequence: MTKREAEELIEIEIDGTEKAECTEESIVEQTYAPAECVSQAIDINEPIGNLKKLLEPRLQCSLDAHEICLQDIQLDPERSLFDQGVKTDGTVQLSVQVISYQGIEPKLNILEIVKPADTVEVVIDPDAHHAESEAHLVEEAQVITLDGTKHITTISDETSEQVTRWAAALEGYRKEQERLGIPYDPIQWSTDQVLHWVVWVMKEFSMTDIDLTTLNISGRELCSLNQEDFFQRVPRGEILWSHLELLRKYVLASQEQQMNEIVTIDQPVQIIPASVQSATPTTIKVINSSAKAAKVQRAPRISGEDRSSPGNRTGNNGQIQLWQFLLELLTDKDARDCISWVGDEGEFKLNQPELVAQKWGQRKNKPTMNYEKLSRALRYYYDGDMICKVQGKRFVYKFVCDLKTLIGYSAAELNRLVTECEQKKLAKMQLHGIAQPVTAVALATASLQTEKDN
# How it was run: as §1
# ERG = biological target: T4, ERG (Homo sapiens, UniProt P11308 1-479); conditions: protein: recombinant; tags: N-terminal GST; dsDNA, one strand shown
# T4 sequence: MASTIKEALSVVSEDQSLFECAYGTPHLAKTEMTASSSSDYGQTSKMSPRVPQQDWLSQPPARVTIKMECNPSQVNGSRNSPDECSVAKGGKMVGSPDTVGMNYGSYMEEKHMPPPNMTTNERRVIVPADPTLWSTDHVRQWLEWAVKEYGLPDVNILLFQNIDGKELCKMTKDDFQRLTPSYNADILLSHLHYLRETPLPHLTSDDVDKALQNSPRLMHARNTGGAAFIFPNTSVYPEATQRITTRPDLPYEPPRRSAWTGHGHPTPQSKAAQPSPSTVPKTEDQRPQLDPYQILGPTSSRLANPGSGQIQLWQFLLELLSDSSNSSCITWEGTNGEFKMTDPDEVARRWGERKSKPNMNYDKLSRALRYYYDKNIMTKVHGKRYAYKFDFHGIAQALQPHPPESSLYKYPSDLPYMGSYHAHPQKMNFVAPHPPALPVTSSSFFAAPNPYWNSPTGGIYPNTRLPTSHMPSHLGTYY
# How it was run: as §1
# ELF1 = ELF1 (Homo sapiens, UniProt P32519 1-619); conditions: protein: recombinant; tags: N-terminal GST; dsDNA, one strand shown
# ELF1, sequence (P32519 whole entry): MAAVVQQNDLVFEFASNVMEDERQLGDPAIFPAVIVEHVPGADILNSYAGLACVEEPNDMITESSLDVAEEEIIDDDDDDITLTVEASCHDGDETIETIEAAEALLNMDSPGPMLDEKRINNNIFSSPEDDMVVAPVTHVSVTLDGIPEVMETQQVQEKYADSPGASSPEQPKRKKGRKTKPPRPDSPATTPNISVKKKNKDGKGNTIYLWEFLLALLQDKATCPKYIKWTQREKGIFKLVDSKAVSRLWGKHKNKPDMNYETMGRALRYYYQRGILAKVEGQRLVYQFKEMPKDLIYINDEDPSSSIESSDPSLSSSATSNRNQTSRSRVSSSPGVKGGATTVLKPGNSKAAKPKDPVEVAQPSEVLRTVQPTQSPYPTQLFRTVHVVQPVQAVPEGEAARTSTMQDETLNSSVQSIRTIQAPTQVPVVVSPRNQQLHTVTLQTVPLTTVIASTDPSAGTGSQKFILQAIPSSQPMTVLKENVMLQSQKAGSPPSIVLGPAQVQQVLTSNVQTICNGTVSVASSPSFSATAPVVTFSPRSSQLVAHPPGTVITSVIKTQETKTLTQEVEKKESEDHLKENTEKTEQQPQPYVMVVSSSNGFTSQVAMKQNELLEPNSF
# How it was run: as §1
# EHF = biological target: T5, EHF (Homo sapiens, UniProt Q9NZC4 1-300); conditions: protein: recombinant; tags: N-terminal GST; dsDNA, one strand shown
# T5 sequence: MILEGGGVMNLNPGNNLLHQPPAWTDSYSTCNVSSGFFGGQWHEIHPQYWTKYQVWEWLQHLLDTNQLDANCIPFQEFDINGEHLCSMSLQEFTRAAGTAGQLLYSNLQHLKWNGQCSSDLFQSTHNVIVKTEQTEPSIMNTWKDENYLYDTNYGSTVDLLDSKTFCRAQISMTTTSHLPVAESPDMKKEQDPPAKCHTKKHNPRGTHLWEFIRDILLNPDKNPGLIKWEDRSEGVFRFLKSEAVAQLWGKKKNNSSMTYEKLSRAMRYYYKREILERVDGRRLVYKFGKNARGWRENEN
# How it was run: as §1
# SPI1 = SPI1 (Homo sapiens, UniProt P17947 1-270); conditions: protein: recombinant; tags: N-terminal GST; dsDNA, one strand shown
# How it was run: as §1
# SPIB = SPIB (Homo sapiens, UniProt Q01892 1-262); conditions: protein: recombinant; tags: N-terminal GST; dsDNA, one strand shown
# SPIB, sequence (Q01892 whole entry): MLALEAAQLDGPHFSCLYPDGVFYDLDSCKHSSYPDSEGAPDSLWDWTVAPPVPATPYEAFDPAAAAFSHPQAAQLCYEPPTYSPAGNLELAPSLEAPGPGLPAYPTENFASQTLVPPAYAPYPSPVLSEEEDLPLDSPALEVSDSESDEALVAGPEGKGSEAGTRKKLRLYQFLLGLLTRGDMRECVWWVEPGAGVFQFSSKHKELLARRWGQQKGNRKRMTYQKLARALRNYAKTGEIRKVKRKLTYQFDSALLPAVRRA
# How it was run: as §1
# ELK3 = biological target: T6, ELK3 (Homo sapiens, UniProt P41970 1-407); conditions: protein: recombinant; tags: N-terminal GST; dsDNA, one strand shown
# T6 sequence: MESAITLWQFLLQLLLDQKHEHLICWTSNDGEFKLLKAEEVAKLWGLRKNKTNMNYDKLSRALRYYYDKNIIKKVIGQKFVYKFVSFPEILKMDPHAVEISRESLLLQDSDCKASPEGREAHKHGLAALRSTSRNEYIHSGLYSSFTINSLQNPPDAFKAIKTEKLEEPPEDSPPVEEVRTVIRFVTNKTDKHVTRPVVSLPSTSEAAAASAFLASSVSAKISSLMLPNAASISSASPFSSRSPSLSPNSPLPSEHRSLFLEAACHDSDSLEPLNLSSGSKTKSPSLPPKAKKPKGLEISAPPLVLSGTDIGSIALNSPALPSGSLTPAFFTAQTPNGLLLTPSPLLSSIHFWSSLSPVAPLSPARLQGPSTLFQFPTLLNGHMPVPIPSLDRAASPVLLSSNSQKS
# How it was run: as §1
# FEV = biological target: T7, FEV (Homo sapiens, UniProt Q99581 1-238); conditions: protein: recombinant; tags: N-terminal GST; dsDNA, one strand shown
# T7 sequence: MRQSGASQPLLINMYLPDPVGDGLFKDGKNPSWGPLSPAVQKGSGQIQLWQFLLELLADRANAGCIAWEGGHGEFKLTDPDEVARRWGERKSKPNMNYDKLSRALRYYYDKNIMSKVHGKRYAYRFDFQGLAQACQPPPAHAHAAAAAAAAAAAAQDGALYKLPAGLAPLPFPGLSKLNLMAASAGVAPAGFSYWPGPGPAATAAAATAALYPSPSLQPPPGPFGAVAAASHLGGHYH
# How it was run: as §1
# ETV5 = ETV5 (Homo sapiens, UniProt P41161 1-510); conditions: protein: recombinant; tags: N-terminal GST; dsDNA, one strand shown
# ETV5, sequence (P41161 whole entry): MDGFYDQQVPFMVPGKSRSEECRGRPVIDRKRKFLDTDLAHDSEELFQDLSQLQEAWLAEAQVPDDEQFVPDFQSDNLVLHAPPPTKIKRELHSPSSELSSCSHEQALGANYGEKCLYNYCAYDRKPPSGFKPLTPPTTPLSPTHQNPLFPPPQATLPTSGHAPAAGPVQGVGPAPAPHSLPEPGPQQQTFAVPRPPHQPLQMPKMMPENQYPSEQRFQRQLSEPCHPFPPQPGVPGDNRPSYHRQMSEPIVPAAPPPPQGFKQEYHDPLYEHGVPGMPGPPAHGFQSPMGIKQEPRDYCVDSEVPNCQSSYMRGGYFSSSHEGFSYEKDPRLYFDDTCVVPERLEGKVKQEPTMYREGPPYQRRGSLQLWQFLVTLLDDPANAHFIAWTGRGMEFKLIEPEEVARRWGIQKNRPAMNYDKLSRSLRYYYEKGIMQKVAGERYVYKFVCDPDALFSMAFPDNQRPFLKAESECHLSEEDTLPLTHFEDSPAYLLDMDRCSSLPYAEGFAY
# How it was run: as §1
# HSF1 = HSF1 (Homo sapiens, UniProt Q00613 1-529); conditions: protein: recombinant; tags: N-terminal GST; chain copies: 3; dsDNA, one strand shown
# HSF1, sequence (Q00613 whole entry): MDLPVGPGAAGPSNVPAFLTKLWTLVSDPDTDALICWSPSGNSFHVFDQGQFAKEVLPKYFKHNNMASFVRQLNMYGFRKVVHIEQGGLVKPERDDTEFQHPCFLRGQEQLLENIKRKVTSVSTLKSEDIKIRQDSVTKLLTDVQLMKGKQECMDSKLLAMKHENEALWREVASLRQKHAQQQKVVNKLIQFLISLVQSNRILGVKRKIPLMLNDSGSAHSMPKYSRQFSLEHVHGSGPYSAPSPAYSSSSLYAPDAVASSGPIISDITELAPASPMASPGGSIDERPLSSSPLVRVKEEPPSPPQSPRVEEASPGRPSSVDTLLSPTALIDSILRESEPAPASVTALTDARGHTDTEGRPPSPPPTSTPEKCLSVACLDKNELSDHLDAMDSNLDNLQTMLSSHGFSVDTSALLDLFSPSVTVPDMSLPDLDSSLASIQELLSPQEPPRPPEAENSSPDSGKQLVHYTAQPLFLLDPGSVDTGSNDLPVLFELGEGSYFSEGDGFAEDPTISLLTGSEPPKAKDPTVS
# How it was run: as §1
# SPIC = biological target: T8, SPIC (Homo sapiens, UniProt Q8N5J4 1-248); conditions: protein: recombinant; tags: N-terminal GST; dsDNA, one strand shown
# T8 sequence: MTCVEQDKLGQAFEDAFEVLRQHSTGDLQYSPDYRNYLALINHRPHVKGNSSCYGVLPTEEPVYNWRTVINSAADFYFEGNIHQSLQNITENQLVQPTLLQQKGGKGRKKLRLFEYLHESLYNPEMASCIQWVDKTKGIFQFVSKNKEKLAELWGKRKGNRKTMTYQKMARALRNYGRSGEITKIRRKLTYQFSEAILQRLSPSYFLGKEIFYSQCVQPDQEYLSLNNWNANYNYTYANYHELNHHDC
# How it was run: as §1
# ELF4 = ELF4 (Homo sapiens, UniProt Q99607 1-663); conditions: protein: recombinant; tags: N-terminal GST; dsDNA, one strand shown
# ELF4, sequence (Q99607 whole entry): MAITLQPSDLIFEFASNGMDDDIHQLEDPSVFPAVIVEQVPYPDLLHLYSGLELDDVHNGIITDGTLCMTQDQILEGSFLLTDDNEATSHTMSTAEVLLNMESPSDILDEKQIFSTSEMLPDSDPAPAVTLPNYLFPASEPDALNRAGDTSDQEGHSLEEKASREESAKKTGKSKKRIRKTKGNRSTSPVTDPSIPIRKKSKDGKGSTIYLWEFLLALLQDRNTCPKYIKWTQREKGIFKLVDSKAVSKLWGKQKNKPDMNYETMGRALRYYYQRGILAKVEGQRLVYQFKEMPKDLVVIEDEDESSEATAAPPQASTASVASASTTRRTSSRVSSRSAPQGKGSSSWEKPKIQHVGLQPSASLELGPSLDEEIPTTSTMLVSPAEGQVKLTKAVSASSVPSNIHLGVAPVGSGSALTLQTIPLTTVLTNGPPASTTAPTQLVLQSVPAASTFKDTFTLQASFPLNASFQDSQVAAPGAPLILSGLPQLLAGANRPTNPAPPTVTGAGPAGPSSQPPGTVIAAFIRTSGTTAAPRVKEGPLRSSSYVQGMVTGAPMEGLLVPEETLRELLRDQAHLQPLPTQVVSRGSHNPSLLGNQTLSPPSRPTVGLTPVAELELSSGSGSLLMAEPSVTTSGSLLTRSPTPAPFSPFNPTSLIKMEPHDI
# How it was run: as §1
# ELK4 = biological target: T9, ELK4 (Homo sapiens, UniProt P28324-2 1-405); conditions: protein: recombinant; tags: N-terminal GST; dsDNA, one strand shown
# T9 sequence: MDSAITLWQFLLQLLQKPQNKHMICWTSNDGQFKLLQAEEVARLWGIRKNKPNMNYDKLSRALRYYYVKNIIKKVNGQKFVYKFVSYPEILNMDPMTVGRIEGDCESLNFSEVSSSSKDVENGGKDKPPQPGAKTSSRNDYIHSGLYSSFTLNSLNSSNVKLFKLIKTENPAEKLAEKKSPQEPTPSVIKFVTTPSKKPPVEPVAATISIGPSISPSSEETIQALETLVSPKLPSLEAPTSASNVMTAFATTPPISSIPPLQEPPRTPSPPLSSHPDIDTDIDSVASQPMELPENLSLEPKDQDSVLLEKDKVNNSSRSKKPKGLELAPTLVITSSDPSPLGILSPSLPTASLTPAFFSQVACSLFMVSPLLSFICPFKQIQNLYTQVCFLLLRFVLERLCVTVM
# How it was run: as §1
# ETV2 = biological target: T10, ETV2 (Homo sapiens, UniProt O00321 1-342); conditions: protein: recombinant; tags: N-terminal GST; dsDNA, one strand shown
# T10 sequence: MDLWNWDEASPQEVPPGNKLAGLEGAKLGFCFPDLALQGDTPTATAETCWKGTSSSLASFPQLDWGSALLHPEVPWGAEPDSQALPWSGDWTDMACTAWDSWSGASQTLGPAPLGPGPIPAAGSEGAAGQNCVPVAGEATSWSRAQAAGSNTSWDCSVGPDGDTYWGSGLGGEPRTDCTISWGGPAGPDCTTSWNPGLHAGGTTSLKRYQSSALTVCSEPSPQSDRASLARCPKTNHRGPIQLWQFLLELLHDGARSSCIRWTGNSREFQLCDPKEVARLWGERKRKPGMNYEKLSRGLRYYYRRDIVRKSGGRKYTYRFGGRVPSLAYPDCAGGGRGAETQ
# How it was run: as §1
# ELF3 = biological target: T11, ELF3 (Homo sapiens, UniProt P78545 1-371); conditions: protein: recombinant; tags: N-terminal GST; dsDNA, one strand shown
# T11 sequence: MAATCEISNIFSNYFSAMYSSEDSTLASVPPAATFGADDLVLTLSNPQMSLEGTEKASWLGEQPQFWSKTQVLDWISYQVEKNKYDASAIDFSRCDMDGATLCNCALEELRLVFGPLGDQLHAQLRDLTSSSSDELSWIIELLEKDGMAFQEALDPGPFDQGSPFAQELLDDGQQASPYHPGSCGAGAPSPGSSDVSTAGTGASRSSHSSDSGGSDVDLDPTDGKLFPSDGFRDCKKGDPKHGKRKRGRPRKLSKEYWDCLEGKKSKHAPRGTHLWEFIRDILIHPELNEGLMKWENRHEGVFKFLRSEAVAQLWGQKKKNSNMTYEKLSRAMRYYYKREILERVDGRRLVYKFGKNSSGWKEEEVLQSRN
# How it was run: as §1
# CRX = CRX (Homo sapiens, UniProt O43186 1-299); conditions: protein: recombinant; tags: N-terminal GST; dsDNA, one strand shown
# CRX, sequence (O43186 whole entry): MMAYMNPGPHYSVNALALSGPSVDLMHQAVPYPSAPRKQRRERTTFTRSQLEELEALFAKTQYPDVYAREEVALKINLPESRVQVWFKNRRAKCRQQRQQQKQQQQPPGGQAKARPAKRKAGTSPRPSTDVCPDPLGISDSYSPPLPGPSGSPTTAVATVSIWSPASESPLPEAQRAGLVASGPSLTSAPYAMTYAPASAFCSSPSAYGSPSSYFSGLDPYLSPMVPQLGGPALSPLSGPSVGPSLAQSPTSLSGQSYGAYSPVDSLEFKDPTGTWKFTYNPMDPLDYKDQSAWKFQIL
# How it was run: as §1
# ETV1 = ETV1 (Homo sapiens, UniProt P50549 1-477); conditions: protein: recombinant; tags: N-terminal GST; dsDNA, one strand shown
# ETV1, sequence (P50549 whole entry): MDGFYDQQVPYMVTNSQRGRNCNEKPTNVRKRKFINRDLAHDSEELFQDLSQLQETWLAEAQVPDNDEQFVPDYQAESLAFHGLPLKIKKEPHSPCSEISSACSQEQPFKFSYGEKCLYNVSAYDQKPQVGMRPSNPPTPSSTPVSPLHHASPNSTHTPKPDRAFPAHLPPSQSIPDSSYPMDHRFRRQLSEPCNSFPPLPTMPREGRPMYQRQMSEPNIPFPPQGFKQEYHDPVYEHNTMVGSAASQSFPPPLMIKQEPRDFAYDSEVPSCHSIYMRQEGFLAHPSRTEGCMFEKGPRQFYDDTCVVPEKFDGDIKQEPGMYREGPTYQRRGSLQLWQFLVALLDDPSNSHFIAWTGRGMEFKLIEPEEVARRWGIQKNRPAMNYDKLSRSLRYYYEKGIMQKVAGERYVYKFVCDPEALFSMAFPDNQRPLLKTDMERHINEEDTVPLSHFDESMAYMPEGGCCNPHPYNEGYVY
# How it was run: as §1
sequence,measurement,setting,value
CCCGCC,binding signal,FLI1,"1.46 fold enrichment (6-mer frequency, TF over GST control)"
same,binding signal,ELK1,"1.75 fold enrichment (6-mer frequency, TF over GST control)"
same,binding signal,GABPA,"1.57 fold enrichment (6-mer frequency, TF over GST control)"
same,binding signal,ERG,"1.5 fold enrichment (6-mer frequency, TF over GST control)"
same,binding signal,ELF1,"1.58 fold enrichment (6-mer frequency, TF over GST control)"
same,binding signal,EHF,"1.53 fold enrichment (6-mer frequency, TF over GST control)"
same,binding signal,SPI1,"1.44 fold enrichment (6-mer frequency, TF over GST control)"
same,binding signal,SPIB,"1.31 fold enrichment (6-mer frequency, TF over GST control)"
same,binding signal,ELK3,"1.63 fold enrichment (6-mer frequency, TF over GST control)"
same,binding signal,FEV,"1.5 fold enrichment (6-mer frequency, TF over GST control)"
same,binding signal,ETV5,"1.31 fold enrichment (6-mer frequency, TF over GST control)"
same,binding signal,HSF1,"1.17 fold enrichment (6-mer frequency, TF over GST control)"
same,binding signal,SPIC,"1.67 fold enrichment (6-mer frequency, TF over GST control)"
same,binding signal,ELF4,"1.66 fold enrichment (6-mer frequency, TF over GST control)"
same,binding signal,ELK4,"1.43 fold enrichment (6-mer frequency, TF over GST control)"
same,binding signal,ETV2,"1.6 fold enrichment (6-mer frequency, TF over GST control)"
same,binding signal,ELF3,"1.45 fold enrichment (6-mer frequency, TF over GST control)"
same,binding signal,CRX,"1.21 fold enrichment (6-mer frequency, TF over GST control)"
same,binding signal,ETV1,"1.5 fold enrichment (6-mer frequency, TF over GST control)"
